Lassa entry inh: inhibitors of Lassa virus binding or cell entry; Lassa virus pseudotype entry inhibition, cell reporter; actives 1.2% (n = 300,000); AID 540256; Potency, µM (doses to about 37.9 µM), actives largely listed as inhibitors; calls by dose curve; tested in HEK293 cells; further: nearly all actives have a fitted effect of over 50% in size
MARV entry inh: blocks Marburg virus binding to or entry into cells; actives 1.8% (n = 300,000); Potency, µM (doses to about 37.8 µM), actives largely listed as inhibitors; Marburg virus pseudotyped entry inhibition, cell reporter; AID 540276; calls by dose curve; tested in HEK293 cells
HCV inhibitor: HCV inhibition; Huh7.5.1 HCVcc-Cre infection, luciferase reporter, 44 h; AID 651820; actives 3.4% (n = 340,000); Potency, µM (highest dose often 41.8 µM), usual class: inhibitors; active means well fitted inhibition curve with a large enough effect; inconclusive means small, poorly fitted or top-dose-only effect, or another doubt; inactive means no such curve, though single readings can be large or run the other way
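Infectious HCVcc-Cre (~0.5 moi) was added to cells just after compound, with cells seeded 4 h earlier at 1,000 per well. Luciferase activity after 44 h culture reported infection; substrate was incubated 15 min at room temperature before reading.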
Vaccinia Venus: vaccinia inhibition (Venus reporter) | Vaccinia virus Venus reporter expression, fluorescence | Potency, µM (series often up to 36.5 µM), most hits filed as inhibitors | actives 0.46% (n = 330,000) | AID 720580; calls by dose curve; tested in A549 cells; further: nearly all actives have a fitted effect of over 30% in size
HCMV antiviral: human cytomegalovirus inhibition | HFF cells, HCMV-luciferase reporter, 72 h; active compounds read low | activity change, negative = inhibition, % at 57.5 µM | actives 4.5% (n = 410,000) | AID 1259415; in the data active means activity change below about -60%; inconclusive means no clear call, values can overlap the other calls; inactive means above about -39%
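Luciferase read-out from HCMV-luciferase-infected HFFs (MOI 1 PFU/cell) 72 h post infection at 37C; compounds added after 16 h cell attachment; activity normalized between buffer-only basal and Salinomycin (10uM) inhibitor controls.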
VACV mCherry inh: vaccinia inhibition (mCherry reporter) | Vaccinia virus mCherry reporter infection, fluorescence | Potency, µM (doses to about 36.5 µM), most hits filed as inhibitors | actives 0.63% (n = 310,000); calls by dose curve; tested in A549 cells; further: nearly all actives have a fitted effect of over 35% in size
Numbers stand for hits; - = inactive; ? = inconclusive; . = not tested or not shown; ! = a repeat was not active. Rows were chosen to be rich in hits. Some 7.8% of all compounds tested hit in one or more screens of this group.

SMILES	Lassa entry inh	MARV entry inh	HCV inhibitor	Vaccinia Venus	HCMV antiviral	VACV mCherry inh
O=C(Nc1sc2c(c1C(=O)NCC1CCCO1)CCC2)c1cc(=O)c2ccccc2o1 (stereo not given)	?	?	.	-	-	-
Cc1c(C#N)c(NC(=O)CCl)n(Cc2ccc(F)cc2)c1C	.	.	?	.	-67.7	.
CC(C)c1nc2sc3c(N4CCCCC4)ncnc3c2c2c1CCCC2	-	-	.	-	-	-
Cc1cc(C)c(NC(=O)CSc2nc(COc3ccccc3)nc3ccccc23)c(C)c1	?	?	-	?	-	11.2µM
COc1cccc(OC)c1C(=O)NC(=S)Nc1cccc(NC(=O)c2ccco2)c1	-	?	-	-	-61	-
C[C@H](O)[C@@H]1CN2CCc3c([nH]c4ccc(-c5ccc6c(c5)OCO6)cc34)[C@@H]2C[C@@H]1N(C)C(=O)NC1CCCCC1	.	.	.	?	-86	?
Cc1ccc(CN2[C@@H](CC3CCCCC3)COCCS2(=O)=O)cc1	.	.	-	-	-70	-
CCc1cc(/C(Cc2cscn2)=N\O)c(O)cc1O	-	-	-	-	-	-
Cc1nnc(NC(=O)CSc2nc(C(C)C)nc3ccccc23)s1	?	-	?	-	?	-
CC1(C)CC2CC(C)(CN2c2ncnc3ccccc23)C1 (stereo not given)	-	?	11µM	?	-63	-
CCc1nnc(N/N=C/c2cc(C)c(C)cc2C)n1N	?	?	-	13µM	-	10µM
COc1ccc(/C=C2\SC(=O)N(CCNC(=O)Cc3coc4cc(C)ccc34)C2=O)cc1OC	-	?	12.6µM	.	-99.3	.
C/C=C(/C)C(=O)O[C@@H]1c2c(ccc3ccc(=O)oc23)OC(C)(C)[C@@H]1OC(=O)/C(C)=C\C	?	?	22µM	-	-	-
COc1ccc(/C=C2\SC(=S)N(CCC(=O)N(CCO)c3ccccc3)C2=O)cc1OC	.	.	-	.	-60.1	.
COc1ccccc1Cn1c(CNS(=O)(=O)c2c(C)cc(C)cc2C)nc2cccnc21	?	.	.	-	?	-
COC(=O)c1[nH]c2ccccc2c1NC(=O)CN1CCN(C/C=C/c2ccccc2)CC1	?	18µM	11µM	?	-61	-
COC(=O)c1ccc2nc(-c3ccc(C#N)cc3)c(Cc3cccc(Cl)c3)n2c1	.	.	.	-	-	-
O=C(CCN1C(=O)/C(=C\c2cccs2)SC1=S)Nc1ccc(C(=O)O)cc1	.	.	-	.	-	.
O=C(NCc1cccc(Cl)c1)c1cccn1-c1nnc(N2CCCC2)s1	-	.	.	-	?	-
CCOC(=O)c1c(C)nc2sc3c(=O)n(-c4ccc(C(C)=O)cc4)cnc3c2c1-c1ccc(OC)cc1	-	-	-	-	-	.
CC1CCCN(CCCNC(=O)c2ccc3c(c2)N(Cc2ccc(Cl)cc2)C(=O)c2ccccc2S3(=O)=O)C1 (stereo not given)	?	?	.	-	-100	-
COc1ccc(C(=O)CN(Cc2ccccc2)C2=NCCS2)cc1	-	?	-	-	-	-
Nc1nc(Cl)cc(Sc2ccc3ccccc3c2)n1	10µM	-	-	?	-	.
CC(=O)/C(=C/c1ccccc1)C(=O)Nc1ccccc1C	.	.	?	?	-96	?
Cc1ccccc1Nc1c(-c2cccnc2)nc2cccc(C)n12	-	-	?	-	-61.6!	-
SMILES	Lassa entry inh	MARV entry inh	HCV inhibitor	Vaccinia Venus	HCMV antiviral	VACV mCherry inh
COc1ccc(C2/C(=C(/O)c3cnn(-c4ccccc4)c3C)C(=O)C(=O)N2CCN(C)C)cc1OC (stereo not given)	-	-	-	-	-	-
CCCCCCCCOC(=O)C1=C(C)Nc2nnnn2C1c1cccs1 (stereo not given)	?	?	-	-	-	-
NC(=S)NN=C1c2ccccc2-c2c(F)c(F)c(F)c(F)c21	?	?	?	-	-	-
Cc1c(C(=O)N(C)c2ccccc2)sc2nc(-c3ccc(F)cc3)cn12	-	.	.	-	-	-
Cc1ccc(C(=O)C2CCN(CC(=O)N3CCN(c4ccc(F)cc4)CC3)CC2)cc1	-	?	-	-	-69.5	-
COc1cccc(C(=O)NC2=NC(c3ccccc3F)CC(=O)N2)c1 (stereo not given)	-	-	.	-	-	-
C=C(C)C(=O)C=CC=Cc1ccccc1	?	-	.	.	.	.
CC1(C)CC(=O)C2=C(C1)N=C1c3ccccc3C(=O)C1C2c1ccc(Cl)cc1 (stereo not given)	?	?	13µM	?	-71	?
COC(=O)c1ccccc1NC(=O)[C@H]1O[C@@H]2OC(C)(C)O[C@@H]2[C@H]2OC(C)(C)O[C@H]21	?	-	.	-	-	-
COc1ccc(/C=C2/SC(=S)N(CCC(=O)O)C2=O)cc1	-	-	.	-	-	-
Cc1ccc(S(=O)(=O)c2c(N)n(/N=C/c3ccco3)c3nc4ccccc4nc23)cc1	?	?	?	.	-	.
Cc1ccccc1CNC(=O)c1ccc2c(c1)N(Cc1ccccc1)CCS2	.	8.91µM	.	-	-	-
Cc1ccc(CNC(=O)c2nn(-c3ccc(Cl)cc3)nc2CO)cc1	?	-	.	-	-	-
COc1ccccc1-c1cn(-c2ccccc2)c(=S)[nH]1	.	.	-	.	-	.
CCOC(=O)C1CCN(S(=O)(=O)c2cc(-c3cc(C)no3)ccc2OC)CC1	-	.	.	-	-	-
CCOC(=O)c1c(NC(=O)CN(CC)CC)sc2c1CCN(C(=O)OCC)C2	?	?	2.8µM	?	?	?
CNCCc1c[nH]c2ccccc12	.	.	-	-	.	-
COc1cc(Cl)c(NC(=O)CN(C)S(=O)(=O)c2ccc3[nH]c4c(c3c2)CCCC4)c(OC)c1	-	.	.	?	-	?
COc1cc(CN2CCC3(CCC(CNC(=O)c4ccco4)O3)CC2)ccc1O (stereo not given)	.	.	.	-	.	-
Cn1c(NCCCN2CCOCC2)nc2c1c(=O)n(Cc1ccc(Cl)cc1Cl)c(=O)n2C	-	?	11µM	.	?	.
c1ccc(-c2nnsc2-c2ncc[nH]2)cc1	-	?	-	-	-	-
CC1CCc2c(sc3nc(C(C)(C)C)nc(N4CCN(C(=O)CCl)CC4)c23)C1 (stereo not given)	?	?	?	?	-103	-
Cc1ccc(C(=O)Nc2ccc(N3CCN(C(=O)c4ccco4)CC3)cc2)c(Cl)c1	?	-	11µM	-	-	-
O=C(/C=C/c1cccs1)Nc1ccc(N2CCOCC2)c(S(=O)(=O)Nc2ccccc2Cl)c1	?	?	?	-	-78	-
COc1ccccc1N1CCN(c2ccc3ccccc3n2)CC1	?	?	?	-	-	-
CC1CCN(S(=O)(=O)c2cn(CC(=O)Nc3ccc(F)cc3)c(=O)c3ccccc23)CC1	?	5.6µM	.	-	-	-
CCOc1ccc(C(C)=O)cc1Cn1nc(C(=O)O)c2ccccc2c1=O	-	?	7.9µM	-	-	-
O=c1c2cn[nH]c2nc(SCc2ccccc2F)n1-c1ccc(Br)cc1	?	?	?	-	-71	-
NC(=S)NN=C1CCC2(CCCCC2)CC1	-	?	-	?	-	?

Source: PubChem BioAssay
